The term AC50 denotes the concentration at which the activity in the assay is half-maximal.

The source made the active and inactive calls. Rule for the calls: active = hit-call score of the fitted dose curve at least 0.9, where 1 is the maximum; inactive = score below 0.9.

Read-out in one experiment: Interleukin-6 (IL6), IL6 (gene 3569)
The experiment can be described thus: BSK_CASM3C_IL6: BioMAP Diversity Plus: CASM3C Assay for Interleukin-6 (IL6) Biomarker Activity for (AID 2283040). The conditions noted are these: primary human coronary artery smooth muscle cells; actives raise or lower the signal.
`CN(C)C(=O)Nc1cccc(C(F)(F)F)c1`: the result was inactive.

Regarding `COP(=O)(NC(C)=O)SC` (configuration not stated), the outcome was inactive.

`CN(C)NC(=O)CCC(=O)O`: the result was inactive.

On to `C[Si](Cn1cncn1)(c1ccc(F)cc1)c1ccc(F)cc1`, for which the result was inactive.

As for `CCCOCC(=Nc1ccc(Cl)cc1C(F)(F)F)n1ccnc1`, the result was inactive.

In the case of `CC1=NNC(=O)N(/N=C/c2cccnc2)C1`, the result was inactive.

Turning to `C#CCC1=C(C)C(OC(=O)C2C(C=C(C)C)C2(C)C)CC1=O` (configuration not stated), the result was inactive.

Regarding `COP(=O)(OC)C(O)C(Cl)(Cl)Cl` (configuration not stated), the result was inactive.

For `COP(=O)(OC)SCn1c(=O)oc2cc(Cl)cnc21`, the result was inactive.

On to `CCOP(=S)(Oc1cnc(C(C)(C)C)nc1)OC(C)C` (configuration not stated), for which the outcome was inactive.

As for `CNC(=O)ON=C(SC)C(=O)N(C)C`, the result was inactive.

With `CCOP(=S)(OCC)SCCSCC`, the result was inactive.

`CNc1cnn(-c2cccc(C(F)(F)F)c2)c(=O)c1Cl`: the outcome was inactive.

Regarding `CC1(C(=O)Nc2ccc(O)c(Cl)c2Cl)CCCCC1`, the outcome was inactive.

Turning to `CN1COCN(Cc2cnc(Cl)s2)C1=N[N+](=O)[O-]`, the result was inactive.

For `CCCCSP(=O)(SCCCC)SCCCC`, the result was inactive.

With `CC(C1CC1)C(O)(Cn1cncn1)c1ccc(Cl)cc1` (configuration not stated), the outcome was inactive.

As to `CC[C@H](C)[C@H]1O[C@]2(C=C[C@@H]1C)C[C@@H]1C[C@@H](C/C=C(\C)[C@@H](O[C@H]3C[C@H](OC)[C@@H](O[C@H]4C[C@H](OC)[C@@H](NC)[C@H](C)O4)[C@H](C)O3)[C@@H](C)/C=C/C=C3\CO[C@@H]4[C@H](O)C(C)=C[C@@H](C(=O)O1)[C@]34O)O2`, the result was inactive.

Turning to `CC(C)=CC1C(C(=O)OCN2C(=O)C3=C(CCCC3)C2=O)C1(C)C` (configuration not stated), the result was inactive.

Regarding `CC(Oc1cccc(Cl)c1)C(=O)O` (configuration not stated), the outcome was inactive.

Take `CCc1cccc(C)c1N(C(=O)CCl)C(C)COC` (configuration not stated): the result was inactive.

With `Cc1nn(-c2cc(NS(C)(=O)=O)c(Cl)cc2Cl)c(=O)n1C(F)F`, the outcome was inactive.

`N#CSCSC#N`: the AC50 was 14.4 µM (active).

Regarding `Cc1ccn2nc(S(=O)(=O)Nc3c(F)cccc3F)nc2n1`, the result was inactive.

Consider `C[N+]1(C)CCCCC1`, for which the result was inactive.

For `CCCOc1nn(C(=O)NS(=O)(=O)c2ccccc2C(=O)OC)c(=O)n1C`, the result was inactive.

Consider `Nc1nc(N)nc(NC2CC2)n1`, for which the result was inactive.

With `Nc1c(Cl)cc([N+](=O)[O-])cc1Cl`, the outcome was inactive.

`CCc1cccc(CC)c1N(COC)C(=O)CCl`: the outcome was inactive.

As for `CCCSP(=O)(OCC)Oc1ccc(Br)cc1Cl` (configuration not stated), the AC50 was 23 µM (active).

As to `S=C1NCCN1`, the result was inactive.

Consider `CCOP(=S)(OCC)Oc1ccc([N+](=O)[O-])cc1`, for which the outcome was inactive.

For `CCC(=O)Nc1ccc(Cl)c(Cl)c1`, the result was inactive.

As to `CCCCOC(=O)c1ccccc1C(=O)O`, the result was inactive.

Turning to `C#CC(C)(C)NC(=O)c1cc(Cl)cc(Cl)c1`, the outcome was inactive.

On to `COc1cc(OC)nc(Sc2cccc(Cl)c2C(=O)O)n1`, for which the result was inactive.

Read-out in the next experiment: Tissue plasminogen activator (tPA), PLAT (gene 5327)
The experiment can be described thus: BSK_BE3C_tPA: BioMAP Diversity Plus: BE3C Assay for Tissue plasminogen activator (tPA) Biomarker Activity (AID 2283041).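 For outcome: tPA level quantified by ELISA one day after compound addition.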 The conditions noted are these: primary human bronchial epithelial cells; actives raise or lower the signal. An outline of the steps:
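Human primary bronchial epithelial cells were dosed with chemical and tPA biomarker levels measured by ELISA 24 hours later. Activity was fitted bidirectionally against DMSO as negative control and baseline.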
With `CN(C)C(=O)Nc1cccc(C(F)(F)F)c1`, the result was inactive.

As to `COP(=O)(NC(C)=O)SC` (configuration not stated), the outcome was inactive.

`CN(C)NC(=O)CCC(=O)O`: the result was inactive.

Consider `C[Si](Cn1cncn1)(c1ccc(F)cc1)c1ccc(F)cc1`, for which the result was inactive.

On to `CCCOCC(=Nc1ccc(Cl)cc1C(F)(F)F)n1ccnc1`, for which the AC50 was 32.8 µM (active).

For the compound `CC1=NNC(=O)N(/N=C/c2cccnc2)C1`, the result was inactive.

For the compound `C#CCC1=C(C)C(OC(=O)C2C(C=C(C)C)C2(C)C)CC1=O` (configuration not stated), the outcome was inactive.

In the case of `COP(=O)(OC)C(O)C(Cl)(Cl)Cl` (configuration not stated), the result was inactive.

Regarding `COP(=O)(OC)SCn1c(=O)oc2cc(Cl)cnc21`, the outcome was inactive.

Take `CCOP(=S)(Oc1cnc(C(C)(C)C)nc1)OC(C)C` (configuration not stated): the result was inactive.

In the case of `CNC(=O)ON=C(SC)C(=O)N(C)C`, the result was inactive.

As for `CCOP(=S)(OCC)SCCSCC`, the result was inactive.

With `CNc1cnn(-c2cccc(C(F)(F)F)c2)c(=O)c1Cl`, the result was inactive.

Take `CC1(C(=O)Nc2ccc(O)c(Cl)c2Cl)CCCCC1`: the outcome was inactive.

Consider `CN1COCN(Cc2cnc(Cl)s2)C1=N[N+](=O)[O-]`, for which the outcome was inactive.

On to `CCCCSP(=O)(SCCCC)SCCCC`, for which the result was inactive.

Regarding `CC(C1CC1)C(O)(Cn1cncn1)c1ccc(Cl)cc1` (configuration not stated), the outcome was inactive.

Take `CC[C@H](C)[C@H]1O[C@]2(C=C[C@@H]1C)C[C@@H]1C[C@@H](C/C=C(\C)[C@@H](O[C@H]3C[C@H](OC)[C@@H](O[C@H]4C[C@H](OC)[C@@H](NC)[C@H](C)O4)[C@H](C)O3)[C@@H](C)/C=C/C=C3\CO[C@@H]4[C@H](O)C(C)=C[C@@H](C(=O)O1)[C@]34O)O2`: the result was inactive.

As for `CC(C)=CC1C(C(=O)OCN2C(=O)C3=C(CCCC3)C2=O)C1(C)C` (configuration not stated), the result was inactive.

Turning to `CC(Oc1cccc(Cl)c1)C(=O)O` (configuration not stated), the result was inactive.

As to `CCc1cccc(C)c1N(C(=O)CCl)C(C)COC` (configuration not stated), the result was inactive.

On to `Cc1nn(-c2cc(NS(C)(=O)=O)c(Cl)cc2Cl)c(=O)n1C(F)F`, for which the result was inactive.

For `N#CSCSC#N`, the outcome was inactive.

`Cc1ccn2nc(S(=O)(=O)Nc3c(F)cccc3F)nc2n1`: the result was inactive.

Turning to `C[N+]1(C)CCCCC1`, the outcome was inactive.

On to `CCCOc1nn(C(=O)NS(=O)(=O)c2ccccc2C(=O)OC)c(=O)n1C`, for which the outcome was inactive.

In the case of `Nc1nc(N)nc(NC2CC2)n1`, the result was inactive.

For `Nc1c(Cl)cc([N+](=O)[O-])cc1Cl`, the outcome was inactive.

On to `CCc1cccc(CC)c1N(COC)C(=O)CCl`, for which the outcome was inactive.

Take `CCCSP(=O)(OCC)Oc1ccc(Br)cc1Cl` (configuration not stated): the AC50 is 13.4 µM (active).

With `S=C1NCCN1`, the result was inactive.

With `CCOP(=S)(OCC)Oc1ccc([N+](=O)[O-])cc1`, the result was inactive.

As to `CCC(=O)Nc1ccc(Cl)c(Cl)c1`, the result was inactive.

`CCCCOC(=O)c1ccccc1C(=O)O`: the outcome was inactive.

`C#CC(C)(C)NC(=O)c1cc(Cl)cc(Cl)c1`: the outcome was inactive.

As to `COc1cc(OC)nc(Sc2cccc(Cl)c2C(=O)O)n1`, the result was inactive.

The values are drawn from PubChem BioAssay (EPA / NIEHS).
